Screening results as filed in PubChem.
Most compounds without a hit are left out; they make up all but 4.1% or so of the library.
hcDAF12 agonist: activates DAF-12 receptor from parasite H. contortus; HEK293 hcDAF-12 lit1-tk-luc reporter, luminescence; 0% DMSO, 100% Δ7-dafachronic acid; activation, % at 6.8 µM; 1.4% of 370,000 active;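 active = activation above the mean of all tested compounds plus 3 SD, cut at about 5.5% in these data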;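 also: 100% = response to 3 µM Δ7-dafachronic acid high control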
hgDAF-12 ag: activates the H. glycines DAF-12 receptor ligand-binding domain; AID 687014; HEK293 GAL4-hgDAF12 UAS-luciferase reporter, agonist luminescence; normalized to butyrate control; activation, % at 6.8 µM; 1.8% of 370,000 active;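 active = activation above a cutoff set at the mean of all screened compounds plus 3 SD, cut at about 10% in these data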;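 also: 0% = DMSO wells and 100% = sodium butyrate wells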
DAX1 inh-1: blocks DAX1 repression of SF-1 activated StAR promoter; AID 652010; inhibition, % at 6.8 µM; HEK293T StAR-luciferase reporter, SF-1/DAX-1 repression relief; 1.1% of 370,000 active;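 active = inhibition above the mean over all tested compounds plus 3 SD, cut at about 3.6% in these data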;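 also: 0% = DAX-1 cells with DMSO and 100% = cells lacking DAX-1 with DMSO; higher inhibition means more luminescence from relief of DAX-1 repression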
ssDAF12 agonist: activates DAF-12 receptor from parasite S. stercoralis; HEK293 ssDAF-12/GRIP1 lit1-tk-luc reporter, luminescence; % of 3 µM dafachronic acid response; activation, % at 6.8 µM; 1% of 370,000 active;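 active = activation above the mean over all tested compounds plus 3 SD, cut at about 0.9% in these data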;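 also: 0% = DMSO-only wells and 100% = 3 µM delta7-dafachronic acid wells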
DAX1 inh-2: inhibits human nuclear receptor DAX1; AID 504766; 0.99% of 340,000 active; HEK293 Gal4-DAX1 luciferase reporter, luminescence; inhibition, % at 6.75 µM;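 active = inhibition above the mean over all tested compounds plus 3 SD, cut at about 4.2% in these data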;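 also: 0% = DAX1-transfected cells with DMSO and 100% = empty-vector control cells with DMSO; inhibition shows as a rise in luminescence from relieved DAX1 repression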
Target sequence (P51843 207-470 limits assumed): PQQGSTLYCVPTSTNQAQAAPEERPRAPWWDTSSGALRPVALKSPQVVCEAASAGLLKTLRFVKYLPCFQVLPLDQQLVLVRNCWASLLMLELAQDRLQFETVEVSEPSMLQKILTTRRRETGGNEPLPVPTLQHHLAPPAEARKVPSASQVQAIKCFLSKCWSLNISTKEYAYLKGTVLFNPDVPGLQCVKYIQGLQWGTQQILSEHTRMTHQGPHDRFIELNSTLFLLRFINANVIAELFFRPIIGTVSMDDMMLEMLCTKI
LXRb hcDAF ctr: counter-screen for hcDAF-12 agonists: agonists of human LXR-beta | shares compounds with hcDAF12 agonist | HEK293 Gal4-LXR tk-luc reporter, luminescence, 24 h; normalized: DMSO 0%, positive control 100% | 3,400 tested, under 10 active | AID 743027 | activation, % at 6.8 µM;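 active = mean percent activation of the reporter above a cutoff set as the average over tested compounds plus their standard deviation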
hcDAF12 conf: confirmation of H. contortus DAF-12 agonists | shares compounds with hcDAF12 agonist | 61% of 3,400 active | activation, % at 6.8 µM | HEK293 hcDAF-12 lit1-tk-luc reporter, luminescence; % of Δ7-dafachronic acid response;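 active = mean activation across triplicate tests above the threshold derived from the earlier primary screen, cut at about 5.5% in these data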;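 also: 0% = DMSO only wells and 100% = 3 µM Δ7-dafachronic acid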
* = called active by the depositor; nt = no result given.

SMILES	hcDAF12 agonist	hgDAF-12 ag	DAX1 inh-1	ssDAF12 agonist	DAX1 inh-2	LXRb hcDAF ctr	hcDAF12 conf
O=C(NNc1nc2ccccc2s1)Nc1ccccc1	7.2*	5	1	0	1	1	4
O=C(CSc1nnc(-c2ccccc2)n1Cc1ccccc1)N1CCOCC1	0	1	0	0	-1	nt	nt
Cc1noc(C)c1-c1ccc(C(=O)NCc2ccco2)c2occc12	0	-1	2	0	nt	nt	nt
C=CCN(CC=C)CCCOc1ccc(Br)cc1Cl	-1	0	0	-1	-1	nt	nt
Oc1[nH]c2ccccc2c1/C=N/N1CCCCC1	14*	3	1	0	0	0	4
O=[N+]([O-])c1cccn2cc(-c3ccc(Br)cc3)nc12	4	4	2	0	0	nt	nt
CCc1c(C)c2cc(Cl)c(O)c(CN(C)C)c2oc1=O	0	-1	0	-1	-1	nt	nt
CCOc1ccc(NC(=O)Nc2cccs2)cc1	7.3*	11*	3	1	0	1	5
CCC(=O)NC(=S)Nc1cccc(NC(=O)c2ccco2)c1	-3	-2	-1	-1	-1	nt	nt
COc1ccc(C2C(C(=O)Nc3ccc(F)cc3F)CCC(=O)N2c2ccc(OC)cc2)cc1 (centres undefined)	-1	2	-1	0	nt	nt	nt
COc1c(C)cc(C(=O)C2CCCN(C(=O)c3ccc4cc[nH]c4c3)C2)cc1C (centres undefined)	-2	-1	0	-2	1	nt	nt
Cc1[nH]n(-c2ccccc2)c(=O)c1C(c1cccc([N+](=O)[O-])c1O)c1c(C)[nH]n(-c2ccccc2)c1=O	1	-2	0	0	-1	nt	nt
CCCCOc1ccc(NC(=O)Nc2nnc(C)s2)cc1	8.5*	0	1	1.1*	2	0	4
Cc1cc(SCC(=O)c2cccs2)nc2c(C)cccc12	6.8*	3	0	-1	1	0	3
COc1cc(Cl)ccc1OCc1cc(C(=O)NC(C)Cc2cnccn2)no1 (centres undefined)	8.5*	13*	3	1.5*	2	1	6.0*
Cc1ccc(-n2c(Cc3cccs3)nnc2SCC(=O)Nc2ccccc2-c2ccccc2)cc1	-2	2	0	-2	nt	nt	nt
COc1ccc2nc(N3C(=O)CNC3=S)sc2c1	8.4*	8	1	0	3	1	5
Cc1ccsc1/C=N/NC(=O)c1ccc2c(c1)OCCO2	8.1*	13*	2	1	-1	2	12*
CC(=O)N[C@@H](Cc1ccc(O)cc1)CN1C(N)=NC[C@@H]1CC(C)C	6.8*	1	1	0	0	0	0
Cc1noc(C)c1NC(=O)Nc1ccc2c(c1)C(=O)N(C)[C@H]1CC[C@H](CC(=O)NCc3ccc(Cl)cc3)O[C@@H]1CO2	-2	0	1	-1	nt	nt	nt
CCC(C)Nc1nnc(SCC(=O)c2c(N)n(C3CC3)c(=O)[nH]c2=O)s1 (centres undefined)	-2	-2	0	-1	-1	nt	nt
CCCCCCCCN1C(=O)[C@@H](CC(=O)NCc2ccc(C)o2)C[C@@]2(C(=O)OC)C1=C[C@H](COCc1ccccc1)O[C@@H]2C	-3	2	0	-1	nt	nt	nt
Cc1cc(C)c2c(N)c(C(=O)Nc3nccs3)sc2n1	18*	16*	2	2.3*	-4	2	24*
COc1cccc(NC(=O)c2cc3ccccc3cc2OC)c1	8.4*	10	1	0	4	1	9.3*
COc1cc(O)c2c(=O)c(-c3ccc(O[C@@H]4O[C@H](CO)[C@@H](O)[C@H](O)[C@H]4O)cc3)coc2c1	7.2*	12*	2	1	2	2	5
SMILES	hcDAF12 agonist	hgDAF-12 ag	DAX1 inh-1	ssDAF12 agonist	DAX1 inh-2	LXRb hcDAF ctr	hcDAF12 conf
Cc1nc(NC(=O)C2CC2)sc1C(=O)N1CCCCC1	-2	-1	1	-1	0	nt	nt
COc1ccc(NC(C)=O)cc1S(=O)(=O)Nc1ccccc1C(=O)N1CCCC1	1	2	1	-1	1	nt	nt
Cc1ccc2nc(N3C(=O)CNC3=S)sc2c1	4	6	2	0	nt	nt	nt
O=C(CCc1nnc(Cc2c[nH]c3ccccc23)o1)NCCC1CCCCO1 (centres undefined)	6.8*	6	0	0	1	0	2
CC(=O)OC[C@H]1O[C@@H](O[C@H]2C[C@]3(C)C(C[C@@H](O)C4C([C@]5(C)CC[C@@H](C(C)(C)O)O5)CC[C@]43C)[C@@]3(C)CC[C@H](O)C(C)(C)C23)[C@H](O[C@@H]2O[C@@H](C)[C@H](O)[C@@H](O)[C@H]2O)[C@@H](O)[C@@H]1O (some centres undefined)	0	-1	0	-1	2	nt	nt
COc1cccc(N2CCN(C(=O)CN3C(=O)NC4(CCCC4)C3=O)CC2)c1	-1	-2	-1	-1	0	nt	nt
Cc1ccc(/C=C/c2nc3ccccc3s2)s1	9.4*	2	1	0	1	1	19*
O=C(N/N=C/c1c[nH]c2ccccc12)c1ccn[nH]1	9.9*	12*	1	0	1	0	3
CC1C=CC=CCCC=CC=CC=CC=CC(OC2O[C@H](C)[C@@H](O)[C@H](N)[C@@H]2O)CC(O)C(C(=O)O)C(O)CC(=O)CC(O)C(O)CCC(O)CC(O)CC(O)CC(=O)OC(C)C(C)C1O (some centres undefined)	-1	1	-1	-1	nt	nt	nt
Cc1ccc(-c2nc3n(n2)Cc2ccccc2-3)cc1	16*	8	3	2.4*	-3	2	20*
CCN(CC)S(=O)(=O)c1cccc(C(=O)NCC2(N3CCOCC3)CCCCC2)c1	0	1	0	-1	0	nt	nt
CC1CCN(S(=O)(=O)N2CCCC(C(=O)NCc3ccccc3Cl)C2)CC1 (centres undefined)	-1	-4	-1	0	0	nt	nt
O=C(/C=C/c1c[nH]c2ccccc12)c1cccc2ccccc12	11*	4	0	0	0	0	3
O=C(NCc1c(F)cccc1F)C1CCC(CNS(=O)(=O)c2cccc3cccnc23)CC1 (centres undefined)	-2	-3	-1	-1	nt	nt	nt
CCn1c(=O)c(C(=O)Nc2ccc(C)cc2)c(O)c2ccccc21	8.7*	2	1	0	3	0	5
Clc1ccc(/C=C/c2ncc3ccccn23)cc1	11*	11*	3	1.6*	2	1	5
CC(CCN1CCC(C(O)(c2ccccc2)c2ccccc2)CC1)Oc1cccc(F)c1 (centres undefined)	11*	1	0	0	nt	0	2
Cc1ccc(S(=O)(=O)Nc2c(C(=O)O)[nH]c3ccccc23)c(C)c1	6.7*	5	0	1.1*	2	0	2
Cc1ccc(NC(=O)N2CCc3ccccc3C2)cc1	7.4*	8	1	1	2	1	6.7*
Brc1ccc(-c2nc(N/N=C/c3cccnc3)c3ccccc3n2)cc1	11*	13*	1	1.6*	1	2	14*
